# In PubChem BioAssay (EPA / NIEHS):
# Records with an inconclusive call do not appear. Activity calls are given as the source filed them. Rule for the calls, unless noted: active = hit-call score of the fitted dose curve at least 0.9, where 1 is the maximum; inactive = score below 0.9.
# Legend:
# [1] = target: Glucocorticoid receptor (Homo sapiens) (UniProt P04150); test: ATG_GR_TRANS: Attagene TRANS-FACTORIAL HepG2 Assay for human Glucocorticoid Receptor (GR) (AID 2282978; active = hit-call score of the fitted dose curve at least 0.9, where 1 is the maximum;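 note: activators score as hits since higher reporter transcript over DMSO is fitted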); conditions: HepG2 Attagene TRANS GR reporter, mRNA transcription
# Chain of Glucocorticoid receptor (Homo sapiens) (P04150 whole entry, looked up, the tested form may be a part): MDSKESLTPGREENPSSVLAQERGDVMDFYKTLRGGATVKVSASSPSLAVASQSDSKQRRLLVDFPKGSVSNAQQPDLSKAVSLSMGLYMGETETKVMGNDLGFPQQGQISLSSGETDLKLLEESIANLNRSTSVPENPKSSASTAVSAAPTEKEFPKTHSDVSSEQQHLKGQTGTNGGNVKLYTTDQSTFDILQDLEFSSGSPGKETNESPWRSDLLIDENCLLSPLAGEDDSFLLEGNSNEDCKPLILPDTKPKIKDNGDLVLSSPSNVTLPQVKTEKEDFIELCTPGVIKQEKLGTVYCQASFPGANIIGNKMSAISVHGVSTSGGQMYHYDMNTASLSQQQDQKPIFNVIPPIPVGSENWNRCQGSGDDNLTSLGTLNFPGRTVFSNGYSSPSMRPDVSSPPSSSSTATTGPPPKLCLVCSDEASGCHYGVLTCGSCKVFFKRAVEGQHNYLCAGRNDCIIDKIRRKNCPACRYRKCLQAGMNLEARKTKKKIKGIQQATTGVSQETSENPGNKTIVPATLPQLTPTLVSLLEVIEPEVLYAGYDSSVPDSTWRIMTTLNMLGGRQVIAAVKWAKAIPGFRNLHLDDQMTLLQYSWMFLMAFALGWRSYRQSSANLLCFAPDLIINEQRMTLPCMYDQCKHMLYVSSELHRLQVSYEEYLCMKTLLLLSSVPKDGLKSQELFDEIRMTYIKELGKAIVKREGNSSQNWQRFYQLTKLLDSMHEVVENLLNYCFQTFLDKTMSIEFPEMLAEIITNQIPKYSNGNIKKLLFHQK
# Procedure, shortened: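 HepG2 cells transiently transfected with GAL4-UAS reporter units and exogenous GR-Gal4 chimera, dosed 24 h. Reporter mRNA by RT-PCR, FAM labeling, HpaI digest and capillary electrophoresis; gain-of-signal fit versus DMSO.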
# [2] = target: Hepatocyte nuclear factor 4-alpha (Homo sapiens) (UniProt P41235); test: ATG_HNF4a_TRANS: Attagene TRANS-FACTORIAL HepG2 Assay for human Hepatocyte Nuclear Factor 4 alpha (HNF4a) (AID 2282982; active = hit-call score of the fitted dose curve at least 0.9, where 1 is the maximum); conditions: HepG2 HNF4a transactivation reporter, mRNA readout
# Chain of Hepatocyte nuclear factor 4-alpha (Homo sapiens) (P41235 whole entry, looked up, the tested form may be a part): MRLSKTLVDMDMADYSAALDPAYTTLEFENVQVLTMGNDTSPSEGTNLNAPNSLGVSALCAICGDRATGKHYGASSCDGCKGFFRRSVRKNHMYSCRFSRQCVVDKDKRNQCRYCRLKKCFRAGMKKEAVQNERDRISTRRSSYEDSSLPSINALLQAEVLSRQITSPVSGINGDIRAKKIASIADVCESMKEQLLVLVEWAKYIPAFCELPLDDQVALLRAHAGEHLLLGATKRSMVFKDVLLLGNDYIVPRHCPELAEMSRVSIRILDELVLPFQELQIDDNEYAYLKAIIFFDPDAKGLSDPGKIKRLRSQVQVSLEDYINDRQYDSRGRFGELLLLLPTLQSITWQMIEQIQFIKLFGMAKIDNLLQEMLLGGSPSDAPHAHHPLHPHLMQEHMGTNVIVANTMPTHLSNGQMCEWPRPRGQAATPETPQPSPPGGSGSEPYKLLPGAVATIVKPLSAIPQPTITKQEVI
# Procedure, shortened: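 Cells used were human HepG2, transiently carrying GAL4-UAS reporter units read out against exogenous NR-GAL4 chimeras. Reporter transcript levels after 24 h dosing were quantified by fluorescent RT-PCR and capillary electrophoresis.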
# [3] = ATG_M_06_TRANS: Attagene TRANS-FACTORIAL HepG2 Assay for M06 Transcription Factor (Internal Marker) (AID 2282983; active = hit-call score of the fitted dose curve at least 0.9, where 1 is the maximum); conditions: HepG2 Attagene TRANS M06 internal marker reporter
# Procedure, shortened: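 Internal-marker background readout from a multiplexed TRANS reporter system in HepG2; 24 h dosing; mRNA induction quantified by RT-PCR plus capillary electrophoresis fluorescence; DMSO as negative control and baseline.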
# [4] = ATG_M_32_TRANS: Attagene TRANS-FACTORIAL HepG2 Assay for M32 Transcription Factor (Internal Marker) (AID 2282984; active = hit-call score of the fitted dose curve at least 0.9, where 1 is the maximum;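 note: transcript level of a background control reporter unit measured by RT-PCR and capillary electrophoresis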); conditions: HepG2 Attagene TRANS M32 internal marker reporter
# Procedure, shortened: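 Human hepatoma HepG2, transient MRTU transfection, 24 h treatment. RNA → RT-PCR → fluorescent primer extension → HpaI digest (2 h, 37 C) → CE. Positive-direction fit vs DMSO.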
# [5] = target: Nuclear receptor subfamily 4 group A member 2 (Homo sapiens) (UniProt P43354); test: ATG_NURR1_TRANS: Attagene TRANS-FACTORIAL HepG2 Assay for human Nuclear Receptor Related Protein 1 (NURR1) (AID 2282985; active = hit-call score of the fitted dose curve at least 0.9, where 1 is the maximum); conditions: HepG2 Attagene TRANS reporter, mRNA readout
# Chain of Nuclear receptor subfamily 4 group A member 2 (Homo sapiens) (P43354 whole entry, looked up): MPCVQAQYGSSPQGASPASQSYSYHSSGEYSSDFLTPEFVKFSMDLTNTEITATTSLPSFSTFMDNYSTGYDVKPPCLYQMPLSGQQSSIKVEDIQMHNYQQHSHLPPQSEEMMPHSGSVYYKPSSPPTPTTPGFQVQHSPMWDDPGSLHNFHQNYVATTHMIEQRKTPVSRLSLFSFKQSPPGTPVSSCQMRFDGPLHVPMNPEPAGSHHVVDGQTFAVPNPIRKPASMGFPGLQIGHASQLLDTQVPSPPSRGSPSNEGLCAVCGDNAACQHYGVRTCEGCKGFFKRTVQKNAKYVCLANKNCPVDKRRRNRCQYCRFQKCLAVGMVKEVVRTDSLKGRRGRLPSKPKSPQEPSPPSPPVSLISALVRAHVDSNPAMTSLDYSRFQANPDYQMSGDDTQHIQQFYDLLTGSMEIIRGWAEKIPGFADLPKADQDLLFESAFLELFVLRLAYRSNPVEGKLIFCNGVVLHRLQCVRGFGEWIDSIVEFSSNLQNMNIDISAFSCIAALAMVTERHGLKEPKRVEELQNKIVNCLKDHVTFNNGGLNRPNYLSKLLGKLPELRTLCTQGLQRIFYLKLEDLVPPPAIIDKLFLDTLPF
# Procedure, shortened: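 After 24 h chemical dosing, total RNA from transiently transfected HepG2 cells was reverse-transcribed and reporter cDNA PCR-amplified, FAM-labelled and analysed by capillary electrophoresis. Activity fitted in positive direction, DMSO as negative control.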
# [6] = target: Transcriptional activator Myb (Homo sapiens) (UniProt P10242); test: ATG_Myb_CIS: Attagene CIS-FACTORIAL HepG2 Assay for human Myeloblastosis (Myb) Proto-Oncogene Transcription Factor (AID 2282986); conditions: HepG2 Attagene CIS-FACTORIAL Myb reporter transcription; actives raise or lower the signal
# Chain of Transcriptional activator Myb (Homo sapiens) (P10242 whole entry, looked up): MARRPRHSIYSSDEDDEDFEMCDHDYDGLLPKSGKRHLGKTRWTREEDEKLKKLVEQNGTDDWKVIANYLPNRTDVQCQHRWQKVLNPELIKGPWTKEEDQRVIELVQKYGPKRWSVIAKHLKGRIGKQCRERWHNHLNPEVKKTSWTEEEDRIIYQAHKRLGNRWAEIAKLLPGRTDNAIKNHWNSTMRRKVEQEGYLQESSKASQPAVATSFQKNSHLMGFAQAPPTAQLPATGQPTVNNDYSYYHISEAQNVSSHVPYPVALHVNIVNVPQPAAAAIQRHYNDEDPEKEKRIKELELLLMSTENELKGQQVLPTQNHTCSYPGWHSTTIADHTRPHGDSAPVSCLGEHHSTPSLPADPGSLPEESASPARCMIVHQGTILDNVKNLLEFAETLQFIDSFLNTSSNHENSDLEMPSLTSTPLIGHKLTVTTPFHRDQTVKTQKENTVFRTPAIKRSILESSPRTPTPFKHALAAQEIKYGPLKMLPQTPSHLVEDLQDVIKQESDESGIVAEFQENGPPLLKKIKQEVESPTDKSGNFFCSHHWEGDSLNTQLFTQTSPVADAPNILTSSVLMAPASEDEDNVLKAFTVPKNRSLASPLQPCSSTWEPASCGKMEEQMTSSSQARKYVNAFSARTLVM
# Procedure, shortened: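 Transiently transfected HepG2 cells carrying a multiplexed cis-promoter reporter set report endogenous Myb activity after 24 h compound exposure. Reporter mRNA is read by RT-PCR with capillary electrophoresis of fluorescent products, fitted bidirectionally against DMSO.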
# [7] = ATG_NFI_CIS: Attagene CIS-FACTORIAL HepG2 Assay for human Nuclear Factor I (NFI) (AID 2282989); conditions: HepG2 cis-regulatory reporter, NFI response element transcription; actives raise or lower the signal
# Procedure, shortened: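 Cells: human liver HepG2, transiently transfected with promoter-regulated reporter transcription units. Exposure 24 h. Detection: fluorescent RT-PCR products separated by capillary electrophoresis, normalised to DMSO negative control.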
# [8] = target: Myc proto-oncogene protein (Homo sapiens) (UniProt P01106); test: ATG_Myc_CIS: Attagene CIS-FACTORIAL HepG2 Assay for human Myelocytomatosis (Myc) Proto-Oncogene Transcription Factor (AID 2282990); conditions: HepG2, Attagene cis-reporter transcription factor activity; actives raise or lower the signal
# Chain of Myc proto-oncogene protein (Homo sapiens) (P01106 whole entry, looked up): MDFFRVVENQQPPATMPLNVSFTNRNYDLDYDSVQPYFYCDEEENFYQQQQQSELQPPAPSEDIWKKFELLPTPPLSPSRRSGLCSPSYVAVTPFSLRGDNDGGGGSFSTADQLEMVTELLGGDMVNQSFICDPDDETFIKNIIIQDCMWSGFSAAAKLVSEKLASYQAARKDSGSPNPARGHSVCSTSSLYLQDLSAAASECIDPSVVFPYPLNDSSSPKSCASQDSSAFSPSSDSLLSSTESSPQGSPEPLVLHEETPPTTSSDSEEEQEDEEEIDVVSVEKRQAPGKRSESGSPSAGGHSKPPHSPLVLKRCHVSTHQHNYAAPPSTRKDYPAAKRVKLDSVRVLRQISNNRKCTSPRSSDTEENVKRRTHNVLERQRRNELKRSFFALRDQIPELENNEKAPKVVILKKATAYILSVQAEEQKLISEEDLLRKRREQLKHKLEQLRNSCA
# Procedure, shortened: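 Multiplexed cis-reporter transcription in HepG2 cells after 24 h chemical treatment. Reporter mRNA measured by RT-PCR and capillary electrophoresis fluorescence; activity fitted bidirectionally against DMSO control.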
# [9] = ATG_NF_kB_CIS: Attagene CIS-FACTORIAL HepG2 Assay for human Nuclear Factor Kappa B (NF-kB) (AID 2282991); conditions: HepG2 Attagene cis-factorial NF-kB reporter mRNA; actives raise or lower the signal
# Procedure, shortened: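 HepG2 cells transfected with cis-promoter-driven reporter units, so endogenous transcription factor activity is measured. Reporter mRNA quantified 24 h after dosing by RT-PCR and capillary electrophoresis, with bidirectional fitting against DMSO.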
# [10] = ATG_NRF2_ARE_CIS: Attagene CIS-FACTORIAL HepG2 Assay for human Nuclear Factor Erythroid 2 Related Factor 2 (NFR2) response to Antioxidant Response Elements (ARE) (AID 2282992); conditions: HepG2 Attagene ARE/NRF2 reporter, transcription factor activity; actives raise or lower the signal
# Procedure, shortened: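 HepG2 cells transiently transfected with multiplexed cis-element reporter constructs, 24 h after chemical dosing; reporter mRNA quantified by RT-PCR, fluorescent primer extension, HpaI digestion and capillary electrophoresis. Bidirectional fit relative to DMSO.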
# [11] = ATG_Oct_MLP_CIS: Attagene CIS-FACTORIAL HepG2 Assay for human Octamer-Binding Transcription Factor (Oct) (AID 2282993); conditions: HepG2 Attagene cis-factorial Oct reporter, mRNA; actives raise or lower the signal
# Procedure, shortened: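 HepG2, transient MRTU transfection, cis promoter elements; 24 h dosing; RT-PCR/CE fluorescence read-out of reporter mRNA; fit both directions vs DMSO.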
# [12] = target: Cellular tumor antigen p53 (Homo sapiens) (UniProt P04637); test: ATG_p53_CIS: Attagene CIS-FACTORIAL HepG2 Assay for human p53 Transcription Factor (AID 2282994); conditions: HepG2 p53 cis-element reporter, Attagene mRNA; actives raise or lower the signal
# Chain of Cellular tumor antigen p53 (Homo sapiens) (P04637 whole entry, looked up): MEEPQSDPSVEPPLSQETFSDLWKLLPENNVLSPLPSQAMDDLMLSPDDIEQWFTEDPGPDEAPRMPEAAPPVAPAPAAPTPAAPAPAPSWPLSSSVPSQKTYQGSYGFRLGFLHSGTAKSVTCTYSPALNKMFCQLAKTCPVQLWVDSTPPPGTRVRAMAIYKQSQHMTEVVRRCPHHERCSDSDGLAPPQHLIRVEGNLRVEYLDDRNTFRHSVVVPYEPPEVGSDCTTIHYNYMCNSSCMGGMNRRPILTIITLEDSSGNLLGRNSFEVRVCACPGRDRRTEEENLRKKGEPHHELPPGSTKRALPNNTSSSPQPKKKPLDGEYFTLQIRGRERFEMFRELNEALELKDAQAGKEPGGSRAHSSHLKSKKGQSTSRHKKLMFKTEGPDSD
# Procedure, shortened: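 HepG2 cells transiently transfected with cis-regulated multiple reporter transcription units, dosed 24 h. Reporter mRNA measured by RT-PCR, 6-FAM primer extension, HpaI digestion and capillary electrophoresis; bidirectional fit relative to DMSO.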
# [13] = target: Oxysterols receptor LXR-beta (Homo sapiens) (UniProt P55055); test: ATG_LXRb_TRANS: Attagene TRANS-FACTORIAL HepG2 Assay for human Liver X Receptor beta (LXRb) (AID 2282981; active = hit-call score of the fitted dose curve at least 0.9, where 1 is the maximum); conditions: HepG2 Attagene TRANS GAL4-LXRb reporter, mRNA
# Chain of Oxysterols receptor LXR-beta (Homo sapiens) (P55055 whole entry, looked up, the tested form may be a part): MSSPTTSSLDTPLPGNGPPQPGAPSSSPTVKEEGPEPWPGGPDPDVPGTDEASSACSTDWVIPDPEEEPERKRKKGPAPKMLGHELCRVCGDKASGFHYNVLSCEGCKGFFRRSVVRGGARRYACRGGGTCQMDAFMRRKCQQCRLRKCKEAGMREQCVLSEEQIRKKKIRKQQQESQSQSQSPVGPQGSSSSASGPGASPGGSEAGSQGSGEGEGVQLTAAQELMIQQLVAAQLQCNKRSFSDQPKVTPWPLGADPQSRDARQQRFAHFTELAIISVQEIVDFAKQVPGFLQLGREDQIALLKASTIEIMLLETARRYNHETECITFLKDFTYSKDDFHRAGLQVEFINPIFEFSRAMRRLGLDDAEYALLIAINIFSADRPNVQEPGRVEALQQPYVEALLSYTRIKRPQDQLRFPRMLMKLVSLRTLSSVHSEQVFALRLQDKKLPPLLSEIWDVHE
# Procedure, shortened: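 In this TRANS format, exogenous chimeric NR-Gal4 protein activity, not endogenous factors, drives reporter expression in transfected human HepG2 cells. Exposure lasted 24 h; reporter mRNA was read by fluorescent capillary electrophoresis.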
# [14] = target: Nuclear respiratory factor 1 (Homo sapiens) (UniProt Q16656); test: ATG_NRF1_CIS: Attagene CIS-FACTORIAL HepG2 Assay for human Nuclear Respiratory Factor 1 (NRF1) Orphan Gene (AID 2282987); conditions: HepG2 NRF1 cis-element reporter, Attagene multiplex; actives raise or lower the signal
# Chain of Nuclear respiratory factor 1 (Homo sapiens) (Q16656 whole entry, looked up): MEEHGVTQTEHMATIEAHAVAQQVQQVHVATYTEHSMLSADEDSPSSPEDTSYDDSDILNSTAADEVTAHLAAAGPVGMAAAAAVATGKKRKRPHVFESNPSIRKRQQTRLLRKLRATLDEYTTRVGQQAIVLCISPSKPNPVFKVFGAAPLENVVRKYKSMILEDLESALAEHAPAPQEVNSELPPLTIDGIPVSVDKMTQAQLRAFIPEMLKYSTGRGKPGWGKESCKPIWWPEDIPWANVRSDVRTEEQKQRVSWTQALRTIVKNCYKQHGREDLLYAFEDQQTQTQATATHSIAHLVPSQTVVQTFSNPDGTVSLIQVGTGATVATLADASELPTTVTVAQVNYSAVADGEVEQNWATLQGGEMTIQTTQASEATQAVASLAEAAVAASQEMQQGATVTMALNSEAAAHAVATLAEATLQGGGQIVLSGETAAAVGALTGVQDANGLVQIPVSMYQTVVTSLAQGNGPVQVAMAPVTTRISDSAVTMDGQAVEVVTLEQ
# Procedure, shortened: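 HepG2 cells transiently transfected with multiple cis-regulated reporter units, exposed 24 h. Reporter mRNAs measured by RT-PCR, fluorescent labelling, HpaI digestion and capillary electrophoresis; bidirectional fitting against DMSO.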
# [15] = BSK_3C_TissueFactor: BioMAP Diversity Plus: 3C Assay for Tissue Factor Biomarker Activity (AID 2282997); conditions: BioMAP 3C HUVEC, tissue factor biomarker readout; actives raise or lower the signal
# Procedure, shortened: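 Endothelial monolayers (human umbilical vein, primary) are dosed, incubated 24 h, and assayed for Tissue Factor by ELISA; DMSO serves as negative control for bidirectional fitting.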
# [16] = BSK_3C_uPAR: BioMAP Diversity Plus: 3C Assay for Urokinase-type plasminogen activator receptor (uPAR) Biomarker Activity (AID 2282998); conditions: BioMAP 3C HUVEC, uPAR biomarker ELISA; actives raise or lower the signal
# Procedure, shortened: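 A multiplexed primary-cell system built on human umbilical vein endothelium was used, with chemical present for 24 h before reading. Cell-surface uPAR was detected by ELISA; signal change in either direction counted against DMSO.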
# [17] = BSK_3C_VCAM1: BioMAP Diversity Plus: 3C Assay for Vascular cell adhesion molecule 1 (VCAM1) Biomarker Activity (AID 2282999); conditions: BioMAP 3C HUVEC, VCAM1 ELISA, cytokine-stimulated; actives raise or lower the signal
# Procedure, shortened: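 Human umbilical vein endothelial cells were dosed with compound for 24 h, after which cell-surface VCAM-1 was quantified by ELISA. Bidirectional curve fitting used DMSO as negative control and activity baseline.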
# [18] = BSK_4H_Eotaxin3: BioMAP Diversity Plus: 4H Assay for Eotaxin 3 Biomarker Activity (AID 2283000); conditions: primary human endothelial cells (HUVEC); actives raise or lower the signal;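 note: CCL26 protein level quantified by ELISA in parallel with SRB cytotoxicity check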
# Procedure, shortened: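 ELISA quantitation of CCL26 (Eotaxin-3) protein from chemically dosed human vascular endothelial cells at 24 h; increases and decreases both scored relative to DMSO-treated baseline.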
# [19] = target: Oxysterols receptor LXR-alpha (Homo sapiens) (UniProt Q13133); test: ATG_LXRa_TRANS: Attagene TRANS-FACTORIAL HepG2 Assay for human Liver X Receptor alpha (LXRa) (AID 2282980; active = hit-call score of the fitted dose curve at least 0.9, where 1 is the maximum); conditions: HepG2 Attagene TRANS reporter, LXRa transactivation
# Chain of Oxysterols receptor LXR-alpha (Homo sapiens) (Q13133 whole entry, looked up, the tested form may be a part): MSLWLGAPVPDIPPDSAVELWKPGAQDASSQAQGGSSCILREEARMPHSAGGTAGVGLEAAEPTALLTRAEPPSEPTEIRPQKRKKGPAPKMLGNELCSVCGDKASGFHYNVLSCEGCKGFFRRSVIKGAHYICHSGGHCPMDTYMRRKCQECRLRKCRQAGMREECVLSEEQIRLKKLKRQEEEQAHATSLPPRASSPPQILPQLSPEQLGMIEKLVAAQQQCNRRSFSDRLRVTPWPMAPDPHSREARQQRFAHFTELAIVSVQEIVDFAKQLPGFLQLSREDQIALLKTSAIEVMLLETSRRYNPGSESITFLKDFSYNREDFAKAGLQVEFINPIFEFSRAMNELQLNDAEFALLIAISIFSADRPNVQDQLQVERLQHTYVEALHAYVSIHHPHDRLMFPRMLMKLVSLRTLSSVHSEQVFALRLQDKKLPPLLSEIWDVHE
# Procedure, shortened: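 In this multiplexed TRANS system, compounds act on HepG2 cells carrying GAL4-UAS reporter units and a receptor-GAL4 fusion for 24 h. Induced reporter RNA is amplified, fluorescently labelled and sized by capillary electrophoresis, with DMSO as baseline.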
smiles,measurement,setting,value
Nc1ccc(Cl)c([N+](=O)[O-])c1,outcome,[1],inactive
same,outcome,[2],inactive
same,outcome,[3],inactive
same,outcome,[4],inactive
same,outcome,[5],inactive
same,outcome,[6],inactive
same,outcome,[7],inactive
same,outcome,[8],inactive
same,outcome,[9],inactive
same,outcome,[10],inactive
same,outcome,[11],inactive
same,outcome,[12],inactive
CS(=O)(=O)c1ccc(C2=C(c3ccccc3)C(=O)OC2)cc1,outcome,[1],inactive
same,outcome,[13],inactive
same,outcome,[2],inactive
same,outcome,[6],inactive
same,outcome,[14],inactive
same,outcome,[7],inactive
same,outcome,[8],inactive
same,outcome,[9],inactive
same,outcome,[10],inactive
same,outcome,[11],inactive
same,outcome,[12],inactive
same,outcome,[15],inactive
same,outcome,[16],inactive
same,outcome,[17],inactive
same,outcome,[18],inactive
CC=CC=CCOC(=O)C(C)C,outcome,[1],inactive
same,outcome,[13],inactive
same,outcome,[2],inactive
same,outcome,[5],inactive
same,outcome,[6],inactive
same,outcome,[14],inactive
same,outcome,[8],inactive
same,AC50,[10],27.1 µM (active)
same,outcome,[11],inactive
same,outcome,[12],inactive
COCCc1ccc(OCC(O)CNC(C)C)cc1 (stereo not given),outcome,[1],inactive
same,outcome,[14],inactive
same,outcome,[7],inactive
same,outcome,[8],inactive
same,outcome,[9],inactive
same,outcome,[10],inactive
same,outcome,[11],inactive
same,outcome,[12],inactive
c1ccc2cc(Nc3ccc(Nc4ccc5ccccc5c4)cc3)ccc2c1,outcome,[1],inactive
same,outcome,[19],inactive
same,outcome,[3],inactive
same,outcome,[6],inactive
same,outcome,[14],inactive
same,outcome,[7],inactive
same,outcome,[8],inactive
same,outcome,[10],inactive
same,outcome,[11],inactive
same,outcome,[12],inactive
same,AC50,[15],13.9 µM (active)
same,outcome,[16],inactive
same,outcome,[17],inactive
same,outcome,[18],inactive
C=C1C[C@]23C[C@@]1(O)CC[C@H]2[C@@]12C=C[C@H](O)[C@@](C)(C(=O)O1)[C@H]2[C@@H]3C(=O)O,outcome,[1],inactive
same,outcome,[19],inactive
same,outcome,[3],inactive
same,outcome,[14],inactive
same,outcome,[7],inactive
same,outcome,[8],inactive
same,outcome,[11],inactive
CCCCCCCC(=O)OCC(O)CO (stereo not given),outcome,[1],inactive
same,outcome,[13],inactive
same,outcome,[5],inactive
same,outcome,[6],inactive
same,outcome,[7],inactive
same,outcome,[8],inactive
same,outcome,[9],inactive
same,outcome,[10],inactive
same,outcome,[11],inactive
same,outcome,[12],inactive
BrCc1cccc(Oc2ccccc2)c1,outcome,[1],inactive
same,outcome,[13],inactive
same,outcome,[3],inactive
same,outcome,[4],inactive
same,outcome,[6],inactive
same,outcome,[14],inactive
same,outcome,[7],inactive
same,outcome,[8],inactive
same,outcome,[9],inactive
same,AC50,[10],58.4 µM (active)
same,outcome,[11],inactive
C[C@H](CCC(=O)NCC(=O)O)[C@H]1CC[C@H]2[C@@H]3[C@H](O)C[C@@H]4C[C@H](O)CC[C@]4(C)[C@H]3C[C@H](O)[C@]12C,outcome,[1],inactive
same,outcome,[13],inactive
same,outcome,[2],inactive
same,outcome,[6],inactive
same,outcome,[14],inactive
same,outcome,[7],inactive
same,outcome,[8],inactive
same,outcome,[9],inactive
same,outcome,[10],inactive
same,outcome,[11],inactive
same,outcome,[12],inactive
CCCSc1ccc2nc(NC(=O)OC)[nH]c2c1,outcome,[1],inactive
same,outcome,[13],inactive
same,outcome,[3],inactive
same,outcome,[4],inactive
same,outcome,[6],inactive
same,outcome,[14],inactive
same,outcome,[8],inactive
same,outcome,[9],inactive
same,outcome,[11],inactive
same,outcome,[12],inactive
O=c1[nH]c(=O)c2cn[nH]c2[nH]1,outcome,[1],inactive
same,outcome,[13],inactive
same,outcome,[2],inactive
same,outcome,[4],inactive
same,outcome,[6],inactive
same,outcome,[14],inactive
same,outcome,[7],inactive
same,outcome,[8],inactive
same,outcome,[10],inactive
same,outcome,[11],inactive
same,outcome,[12],inactive
CCCCCCCC/C=C\CCCCCCCC(=O)OCC,outcome,[1],inactive
same,outcome,[6],inactive
same,outcome,[14],inactive
same,outcome,[8],inactive
same,outcome,[10],inactive
same,outcome,[11],inactive
